Inconclusive results are not listed. Entries that show only a call come without a potency. The source made the active and inactive calls. Calls follow the shape of the dose curve; as a rule, active = well fitted inhibition curve with a large enough effect; inconclusive = small, poorly fitted or top-dose-only effect; inactive = flat fitted curve, though single readings scatter.
Potency is read from the fitted curve at half-maximal effect.

The assay relates to 7G8. The assay is described as follows: qHTS profiling for inhibitors of Plasmodium falciparum proliferation (AID 504749). Also: nearly all actives have a fitted effect of over 60% in size. Conditions: P. falciparum in erythrocytes, SYBR Green DNA, 72 h; series mostly up to 28.7 µM. The method, boiled down: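 Readout was DNA-dye fluorescence from lysed cultures, ex 485/em 535 nm. Parasitized red cells had grown 72 h with compound; data scaled between 0.29 uM artemisinin and DMSO wells and corrected using vehicle-only plates.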
`CNC(=O)Oc1ccccc1C(=O)Nc1ccccc1`: the Potency was 10 µM (active).
For the molecule `ClCC1CO1` (stereo unspecified), the Potency entry is “inactive”.
Regarding `CCCCCl`, the Potency result was “inactive”.
As for `C#CC(C)(O)CC` (stereo unspecified), the Potency result was “inactive”.
Take `Clc1ccc(Cl)cc1`: the Potency result is “inactive”.
With `CN1C2CCC1CC(OC(c1ccccc1)c1ccc(Cl)cc1)C2` (stereo unspecified), the Potency is 4.47 µM (active).
Consider `COCC(C)N(C(=O)CCl)c1c(C)csc1C` (stereo unspecified), for which the Potency result is “inactive”.
As to `C=CCN(C1=NCCN1)c1c(Cl)cccc1Cl`, the Potency entry is “inactive”.
The value for `ClC=C(Cl)Cl` was “inactive”; that for `N#CC1(N2CCCCC2)CCCCC1` was “inactive”; that for `COc1ccc2c(c1OC)C(=O)OC2C1c2cc3c(cc2CCN1C)OCO3` (stereo unspecified) was “inactive”.
For the molecule `S=C(S)N1CCNCC1`, the Potency result was “inactive”.
Consider `CCCCCCCCCC(=O)O[C@H]1CC[C@H]2[C@@H]3CCC4=CC(=O)CC[C@]4(C)[C@H]3CC[C@]12C`, for which the Potency entry was “inactive”.
As to `Clc1ccccc1Cl`, the Potency entry is “inactive”.
Consider `C[N+]1(C)C2CCC1CC(OC(=O)c1c[nH]c3ccccc13)C2` (stereo unspecified), for which the Potency result was “inactive”.
Consider `c1csc(C2(N3CCCCC3)CCCCC2)c1`, for which the Potency entry is “inactive”.
The value for `C[C@H]1CCC[C@H](O)CCCCCc2cc(O)cc(O)c2C(=O)O1` was 12.6 µM (active); that for `CCNC(C)Cc1cccc(C(F)(F)F)c1` (stereo unspecified) was “inactive”; that for `CNC1(c2ccccc2Cl)CCCCC1=O` (stereo unspecified) was “inactive”.
For `[O]=[Cr](=[O])([OH])[O][Cr](=[O])(=[O])[OH]`, the Potency result was “inactive”.
In the case of `F/C(COc1ccc2c(c1)[nH]c1ccccc12)=C1/CN2CCC1CC2` it was 5.01 µM (active).
Regarding `[Cl-].[Cl-].[Hg+2]`, the Potency is 11.2 µM (active).
Consider `CN1[C@@H]2CC[C@H]1CC(OC1c3ccccc3CCc3ccccc31)C2` (stereo partly specified), for which the Potency was 3.98 µM (active).
For the molecule `C[C@@H](Cc1ccccc1)NCCC(c1ccccc1)c1ccccc1`, the Potency was 4.47 µM (active).
With `O=P(O)(O)C(Cl)(Cl)P(=O)(O)O`, the Potency result was “inactive”.
In the case of `CCCC(C)C1(CC)C(=O)NC(=O)NC1=O` (stereo unspecified), the Potency result was “inactive”.
As to `c1ccc(C2(N3CCCC3)CCCCC2)cc1`, the Potency was 11.2 µM (active).
With `ClC(Cl)(Cl)Cl`, the Potency result was “inactive”.
On to `CCC1C(C)=NN=C(c2ccc(OC)c(OC)c2)c2cc(OC)c(OC)cc21` (stereo unspecified), for which the Potency was 14.1 µM (active).
On to `COC([CH2][Hg])CNC(=O)c1ccccc1OCC(=O)O` (stereo unspecified), for which the Potency entry was “inactive”.
Turning to `O=c1c2ccccc2[se]n1-c1ccccc1`, the Potency was 8.91 µM (active).

The record behind these values is PubChem BioAssay (NCATS).
